Growth data for 40 compounds are collected here from PubChem BioAssay (NCI).

About 83,000 compounds went through this panel and 20% of them were active in at least one assay; those are over-represented in the sample as a whole.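 The endpoint reported here, percent growth, reads 100 for growth as untreated, 0 for no net growth and -100 for all cells dead.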 Activity calls are given as the source filed them.

This assay concerns NCI/ADR-RES ovarian. The assay is described as follows: NCI-60 one-dose screen, 48 h (100 = growth as untreated, 0 = no growth, -100 = all killed). Particulars: 10 µM unless noted. The procedure: Growth inhibition of the NCI/ADR-RES human […] tumor cell line is measured as a screen for anti-cancer activity. Cells are grown in 96 well plates and exposed to the test compound for 48 hours. Compounds are tested at a single concentration, which is 10^-5 M for most compounds. The reported endpoint is percent growth (GI% or GIPRCNT), where numbers from 0 - 100% represent growth inhibition, and numbers from -100% - 0 represent cell death. For example, a value of 40 represents 60% growth inhibition. A value of 0 means no net growth occurred over the course of the experiment. A value of -40 indicates 40% of cells at the beginning of the experiment died by the end of the experiment. A value of -100 means all cells are dead at the end of the experiment.
NCI-60 Human Tumor Cell Lines Screen was performed using the standard one-dose NCI protocol, which is described in more detail at https://dtp.cancer.gov/discovery_development/nci-60/default.htm.
Compounds with GIPRCNT values below 10 were considered active. Activity score was based on GIPRCNT using the following formula: […]
Score is 0 for GIPRCNT values of 100 or above, 50 for GIPRCNT values of 0, and 100 for GIPRCNT values of -100.
On to `O=C1/C=C/[C@@H](O)[C@@H]2C[C@@H](O)C[C@H]2/C=C/CCC[C@@H](O)CCO1`, for which the growth is 89.2% (inactive).
In the case of `CC(=O)OC(c1ccccc1)C1CCOC1=O` (stereo not given), the growth was 97% (inactive).
For `CCNC(=O)Oc1ccc(/C(=C(/C)Cc2ccc(OC)cc2)c2ccc(OCCN3CCCCC3)cc2)cc1` the value was 85.1% (inactive); for `Cn1c(=O)c2[nH]c(SCC(=O)Nc3ccc(C(=O)/C=C/c4ccccc4Cl)cc3)nc2n(C)c1=O`, 101% (inactive); for `CC1(C)CC[C@]2(C(=O)N[C@H](CO)Cc3ccccc3)CC[C@]3(C)C(=CC[C@@H]4[C@@]5(C)CCCNC(C)(C)[C@@H]5CC[C@]43C)[C@@H]2C1`, 85.6% (inactive).
In the case of `CCOC(=O)c1c(C)nc2c(c1N)CC(=O)N2Cc1ccc(OC)cc1`, the growth was 34.4% (inactive).
For `CN(CCCNC(=O)Cc1ccc2ccc3cccc4ccc1c2c34)CCCNc1cc(-c2ccc3ccccc3c2)nc2ccccc12` the value was -77.7% (active).
With `Oc1ccc(/C=C/c2ccc(O)cc2)cc1`, the growth was 20.3% (inactive).
The value for `N#C/C(=C\c1ccc(-c2cccc(C(F)(F)F)c2)o1)c1ccccc1` was 101% (inactive); that for `CCOC(=O)C(=Cc1ccc(-c2ccccc2)cc1)C(=O)OCC` was 19.6% (inactive); that for `CCN1CCN(C(=O)[C@]23CC[C@@H](C)[C@H](C)[C@@H]2C2=CC[C@@H]4[C@@]5(C)C/C(=C/c6cccnc6)C(=O)C(C)(C)[C@@H]5CC[C@@]4(C)[C@]2(C)CC3)CC1` was 26.7% (inactive).
As to `C=C(C)[C@@H]1CCC[C@]2(C(=O)O)CC[C@]3(C)[C@@H](CC[C@@H]4[C@@]5(C)C/C(=C/c6ccncc6)C(=O)C(C)(C)[C@@H]5CC[C@]43C)[C@@H]12`, the growth is 37.5% (inactive).
On to `Cc1ccc(-c2csc(N(C(=O)N3CCN(c4cc5c(cc4F)c(=O)c(C(=O)O)cn5C4CC4)CC3)c3ccccc3)n2)cc1`, for which the growth was 6.88% (active).
As to `O=C1Nc2c(C(=O)O)cccc2/C1=N/c1n[nH]c(=S)s1`, the growth is 101% (inactive).
In the case of `C/C(=N\O)[C@@H]1CC[C@]2(CO)CC[C@]3(C)[C@H](CC[C@@H]4[C@@]5(C)CCCNC(C)(C)[C@@H]5CC[C@]43C)[C@@H]12`, the growth is 96.6% (inactive).
Turning to `CC1(C)N=C(N)N=C(N)N1c1cccc(CCc2ccccc2)c1`, the growth is 111% (inactive).
For `Cc1ccc(CNc2c3ccccc3nc3ccccc23)cc1` the value was 26.1% (inactive); for `CN(C)CCCC1(c2ccc(F)cc2)OCc2cc(-c3cc4ccccc4s3)ccc21` (stereo not given), 23.7% (inactive); for `CCN(CC)CCN1C(=O)c2cccc3c(/C=C/CN4C(=O)c5cccc6cccc(c56)C4=O)ccc(c23)C1=O`, 99.8% (inactive).
Consider `O=C1/C=C/[C@@H](O)[C@@H]2C[C@@H](O)C[C@H]2/C=C/CCC[C@H](CCO)O1`, for which the growth is 5.98% (active).
The value for `COc1cccc(/C=C/C(=O)c2cccc(Nc3nc(Nc4ccccc4)nc(Nc4ccccc4)n3)c2)c1` was 83.4% (inactive); that for `COc1ccc(-c2nn(-c3ccccc3)cc2/C=C/C(=O)NNC(=O)Nc2ccc(C)cc2)cc1` was 92.8% (inactive).
On to `COc1ccc(C(=O)/C=C/c2ccc(N3CCCCC3)cc2)cc1OC`, for which the growth was 92.8% (inactive).
Consider `Cc1ccc(CNc2ccc3nc(CCC(C)C)[nH]c3c2)cc1`, for which the growth was 89.6% (inactive).
On to `Cc1ccc2c(-n3nc(C#N)c(C#N)c3N)cc(=O)[nH]c2c1`, for which the growth is 110% (inactive).
For `C/C(Cc1ccc(Cl)cc1)=C(\c1ccc(OCCCN(C)C)cc1)c1ccc(OC(=O)Cc2ccccc2)cc1` the value was 103% (inactive); for `CN1CCN(CCCOc2cccc3nc(Nc4ccc(F)c(F)c4)ccc23)CC1`, 12.1% (inactive); for `CC1C(/C=N/NC(N)=S)C(C#N)(C#N)C1(C#N)C#N` (stereo not given), 110% (inactive).
On to `Cc1ccc2c(-c3nnc(N)s3)cc(=O)oc2c1C`, for which the growth was 102% (inactive).
On to `CCCn1nc(C(=O)N(C)Cc2ccccc2)c2c1CCC(N1CCc3ccccc31)C2` (stereo not given), for which the growth is 94.4% (inactive).
Turning to `CCN1CCN(CC(=O)Nc2nc3ccc(NCc4ccc(F)cc4)cc3s2)CC1`, the growth is 92.2% (inactive).
The value for `C[C@]1(O)CC(=O)[C@]2(O)C3=C(C=C[C@]2(O)C1)C(=O)c1c(O)cccc1C3=O` was 47.2% (inactive).
The value for `CCCCCCCCCCCCCOC(=O)c1c(C)[nH]c(/C=C2\N=C(c3ccc[nH]3)C=C2OC)c1C` was 22.5% (inactive).
The value for `O=c1ccc(=O)n(-c2nc(-c3ccc([N+](=O)[O-])cc3)cs2)[nH]1` was 104% (inactive).
With `C=Cc1cnc(Nc2ccc(OC)cc2)nc1NCCCNC(=O)C1CCC1`, the growth was 53.5% (inactive).
For `COC(=O)N1CC(Oc2ccccn2)C2CC1c1ccccc1O2` (stereo not given) the value was 98.5% (inactive).
For `O=C(C1CCCCC1)[C@@H]1[C@]2(C(=O)NC3CCCCC32)[C@@H]2CCCN2[C@@]12C(=O)NC1CCC(Cl)CC12` (stereo not given in full) the value was -68.2% [100 µM] (active); for `O=C1c2ccccc2C(=O)c2c1c(C(=O)NCc1ccccc1)c1ccccn21`, 103% (inactive).
With `COC(=O)c1c2c(c(C)[n+]([O-])c1C)C(=O)C(NCc1ccc(OC)cc1)=CC2=O`, the growth is 10.1% (inactive).
As to `CN(Cc1cnc2nc(N)nc(N)c2n1)c1ccc(C(=O)NC(CCC(=O)O)C(=O)O)cc1Br` (stereo not given), the growth was 38.4% (inactive).
